The list is not random: actives were taken first. Their share in the collection is about 2.5%.
MEKK2 mut-MEK5 – MEK5 binding signal on mutant MEKK2 PB1, primary screen, biochemical, multiplex bead flow cytometry, Alexa488-MEK5; Alexa488-MEK5 binding to MEKK2 mutant; percent response, % at 10 µM; hit rate 0.35% among 290,000; in the data active = percent response above about 24%, passing the limit was not always enough
MEKK2wt PB1 HTS – modulators of MEK5 binding to wildtype MEKK2, primary screen, biochemical, multiplex bead flow cytometry, Alexa488-MEK5 | Mitogen-activated protein kinase kinase kinase 2 (Homo sapiens), Q9Y2U5 | Alexa488-MEK5 binding to MEKK2 WT; actives lie on both sides | binding response (% of control), % at 10 µM | hit rate 1.1% among 290,000 | AID 1531, 2009; in the data active = binding response below about 67% or above about 130%
MEKK3 PB1 HTS – modulators of MEKK3-MEK5 PB1 binding, primary screen, biochemical, wildtype MEKK3, multiplex bead flow cytometry, Alexa488-MEK5; AID 1529, 2009; hit rate 1.4% among 290,000; Mitogen-activated protein kinase kinase kinase 3 (Homo sapiens), Q99759; binding response (% of control), % at 10 µM; bead-based flow cytometry, Alexa488-MEK5 binding to MEKK3; actives lie on both sides; 0 = blocked by unlabeled MEK5, 100 = vehicle;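 active = binding response more than 3 SD above or below the average of its plate-row segment, actives on both sides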;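 note: Alexa488 bead fluorescence after subtracting the streptavidin-only scavenger bead signal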
Target sequence (Q99759 whole entry, looked up): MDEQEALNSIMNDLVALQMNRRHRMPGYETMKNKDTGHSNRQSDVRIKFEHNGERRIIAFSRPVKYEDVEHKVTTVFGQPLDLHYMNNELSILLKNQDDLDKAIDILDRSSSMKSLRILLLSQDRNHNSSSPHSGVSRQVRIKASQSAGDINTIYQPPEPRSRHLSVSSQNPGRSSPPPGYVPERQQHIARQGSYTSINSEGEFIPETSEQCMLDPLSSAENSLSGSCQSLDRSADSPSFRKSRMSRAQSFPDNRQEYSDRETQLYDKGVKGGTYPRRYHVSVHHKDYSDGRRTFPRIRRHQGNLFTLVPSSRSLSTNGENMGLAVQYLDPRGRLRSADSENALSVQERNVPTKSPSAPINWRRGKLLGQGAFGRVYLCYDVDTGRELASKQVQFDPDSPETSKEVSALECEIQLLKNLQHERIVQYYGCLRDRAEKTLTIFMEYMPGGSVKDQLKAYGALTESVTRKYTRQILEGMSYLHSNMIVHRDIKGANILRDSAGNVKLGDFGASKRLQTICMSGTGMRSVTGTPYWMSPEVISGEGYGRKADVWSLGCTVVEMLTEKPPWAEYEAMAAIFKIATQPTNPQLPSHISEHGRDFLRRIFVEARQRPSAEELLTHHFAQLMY
GRK2 aptamer HTS – compounds blocking aptamer binding on GRK2 – biochemical, human GRK2, bead flow cytometry, HTS, primary screen; Beta-adrenergic receptor kinase 1 (Homo sapiens), P25098; FAM-aptamer displacement from GRK2; inhibition of aptamer binding, % at 10 µM; hit rate 0.59% among 330,000; AID 488847, 2010;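 active = inhibition of aptamer binding above 40%, roughly 3 SD of noise, on plates passing a quality check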;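 note: median bead fluorescence of bound FAM aptamer so fluorescent compounds give negative values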
MEKK2wt confirm – modulators of MEK5 binding to wildtype MEKK2, confirmation, biochemical, single concentration, multiplex bead flow cytometry; shares compounds with MEKK3 PB1 HTS; Alexa488-MEK5 binding to MEKK2 WT; actives lie on both sides; binding response (% of control), % at 10 µM; hit rate 2.4% among 5,900; AID 1892, 2009; in the data active = binding response below about 16% or above about 210%; inactive = in between
MEKK2mut-MEK5 – mutant MEKK2 PB1-MEK5 binding signal retest – biochemical, single concentration, multiplex bead flow cytometry, confirmation; shares compounds with MEKK3 PB1 HTS; Alexa488-MEK5 binding to MEKK2 mutant; percent response, % at 10 µM; hit rate 2% among 5,900; AID 1893, 2009; in the data active = percent response mostly above about 71%, no sharp cut-off; inactive = mostly below about 38%;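 note: higher means compound restores mutant binding toward wildtype level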
MEKK3 confirm – MEKK3 wild-type PB1 binding to MEK5, inhibitors, confirmation, biochemical, bead multiplex flow cytometry, single concentration, wildtype; binding response (% of control), % at 10 µM; hit rate 1.8% among 5,900; Alexa488-MEK5 binding to MEKK3; hits give low values; shares compounds with MEKK3 PB1 HTS;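 active = binding response below 72% of control, or above a set upper limit, though filed actives all read lower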;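 note: 100% = DMSO only wells and 0% = binding blocked by excess unlabeled MEK5; lower values mean stronger disruption of MEK5 binding to MEKK3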
The depositor's hits bear a star; / = not tested or not shown; [ ] = another dose, or the depositor's remark.

SMILES | MEKK2 mut-MEK5 | MEKK2wt PB1 HTS | MEKK3 PB1 HTS | GRK2 aptamer HTS | MEKK2wt confirm | MEKK2mut-MEK5 | MEKK3 confirm
Cc1ccc([N+](=O)[O-])c(OCCCN2CCCCCC2)c1 | 66.0* | 169.0* | 99.0 | 0.0 | 130.0 | 16.0 | 104.0
Cc1ccccc1-n1c(SCC(=O)N/N=C/C=C/c2ccccc2[N+](=O)[O-])nc2ccccc2c1=O | 0.0 | 102.0 | 134.0* | 6.0 | 97.0 | -7.0 | 104.0
Cc1cccc(C(=O)Nc2ccc3ccccc3c2)c1 | -1.0 | 103.0 | 106.0 | 0.0 | / | / | /
CC(NC(=O)C12CC3CC(CC(C3)C1)C2)C(=O)N/N=C/C1=C(N2CCOCC2)C(=C\c2cccc([N+](=O)[O-])c2)/CC1 (stereo not drawn) | -1.0 | 97.0 | 98.0 | 0.0 | / | / | /
COC(=O)CCC(=O)OC1(C)C(=O)C2=CN(C(CO)CO)C(c3ccc(OC)cc3)=CC2=C(Br)C1=O (stereo not drawn) | -2.0 | 91.0 | 82.0*[inhibitor] | 1.0 | 98.0 | -2.0 | 93.0
COc1ccc(/C=C/c2nc3ccccc3n2Cc2ccccc2OC)cc1 | 5.0 | 105.0 | 151.0* | 2.0 | 111.0 | 3.0 | 107.0
O=S(=O)(c1cc(O)ccc1O)c1cccc2c(S(=O)(=O)c3cc(O)ccc3O)cccc12 | / | / | / | 14.0 | / | / | /
O=C(O)CC/C(=N\NC(=O)CNC(=O)c1ccc(F)cc1)c1ccccc1 | 2.0 | 102.0 | 102.0 | 1.0 | / | / | /
CC(C)CNC(=O)COC(=O)c1ccc(F)cc1Cl | -10.0 | 83.0 | 73.0*[inhibitor] | 0.0 | 106.0 | 7.0 | 108.0
O=C(Nc1ccc(F)cc1)Nc1ccc(Oc2ncnc3cc(Cl)ccc23)nc1 | -33.0 | 75.0 | 69.0*[inhibitor] | 0.0 | 104.0 | 2.0 | 102.0
COc1ccccc1-n1c(-c2ccccc2)c[nH]c1=S | -21.0 | 65.0 | 49.0*[inhibitor] | / | 87.0 | -5.0 | 88.0
O=C(Nc1ccccc1)c1nc[nH]c1C(=O)NCCN(CCNC(=O)c1[nH]cnc1C(=O)Nc1ccccc1)CCNC(=O)c1[nH]cnc1C(=O)Nc1ccccc1 | / | / | / | 0.0 | / | / | /
CCN(CC(=O)Nc1ccc(NC(C)=O)cc1)C(=O)/C=C/c1c(C)nn(-c2ccc(F)cc2)c1C | 4.0 | 103.0 | 102.0 | 0.0 | / | / | /
CC(=O)N1CCN(C(=S)c2cccc([N+](=O)[O-])c2)CC1 | 0.0 | 109.0 | 132.0* | 0.0 | 45.0 | -14.0 | 72.0
CCOC(=O)c1ccc(NC(=O)CC2S/C(=N/N=C3/NC(=O)CS3)NC2=O)cc1 (stereo not drawn) | 2.0 | 96.0 | 99.0 | 6.0 | / | / | /
COc1ccc(S(=O)(=O)N(C)CC(=O)Nc2ccc3c(c2)OCCO3)cc1 | / | / | / | 1.0 | / | / | /
Cc1ccc2nc(NC(=O)c3ccc(NS(=O)(=O)c4cccs4)cc3)sc2c1 | -1.0 | 101.0 | 136.0* | 0.0 | 98.0 | -5.0 | 97.0
CCOc1ccc(Nc2nc(Cc3nnc(SCC(N)=O)o3)cs2)cc1 | -10.0 | 83.0 | 78.0 | 1.0 | / | / | /
CCCCC1=CC2=C(c3ccco3)C(=O)C(C)(OC(=O)c3ccc(OC)cc3)C(=O)C2=CN1Cc1ccc2c(c1)OCO2 (stereo not drawn) | 1.0 | 138.0* | 120.0 | 0.0 | 83.0 | -9.0 | 87.0
c1csc(C2Nc3ccccc3-c3nc4ccccc4n32)c1 (stereo not drawn) | 1.0 | 106.0 | 132.0* | 0.0 | 107.0 | 9.0 | 100.0
Cc1cccc(CN2CCC(C(=O)Nc3cccc(-c4cccc(F)c4)c3)CC2)n1 | -1.0 | 109.0 | 100.0 | 0.0 | / | / | /
CCOC(=O)c1c(/N=C/c2cc(OC)cc([N+](=O)[O-])c2O)sc(C)c1C | 0.0 | 103.0 | 135.0* | 12.0 | 104.0 | 3.0 | 98.0
COCCN(C(=O)CCN1C(=O)C2CC=CCC2C1=O)c1c(N)n(CC(C)C)c(=O)[nH]c1=O (stereo not drawn) | / | / | / | 1.0 | / | / | /
O=C1CC(c2cccc(Oc3ccccc3)c2)NC(=O)N1 (stereo not drawn) | -21.0 | -1.0*[inhibitor] | 0.0*[inhibitor] | 0.0 | 101.0 | 2.0 | 101.0
O=C(c1ccco1)N1N=C(c2cccs2)CC1c1ccccc1O (stereo not drawn) | 1.0 | 95.0 | 97.0 | 21.0 | / | / | /
CC(C)Cn1cnc2c1c(=O)n(CC(=O)NC(=O)NC(C)(C)C)c(=O)n2Cc1ccccc1 | 0.0 | 102.0 | 104.0 | 1.0 | / | / | /

Screening results: PubChem BioAssay, NMMLSC
